Nrf2 inh: Nrf2 qHTS screen for inhibitors | 360,000 tested, 2.1% active | AID 504444, 2011 | A549 ARE-Fluc reporter, luciferase luminescence, 18-24 h | Potency, µM (series often up to 46 µM), most hits filed as inhibitors; also: nearly all actives have a fitted effect of over 60% in size
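Nrf2 activity is the BugLite luminescence, read 15 min after reagent at room temperature, following CellTiter-Fluor cytotoxicity readout (30 min, 37C). Compound titrations were applied for 18-24 h to 5000 A549 ARE_Fluc cells/well in 5% FBS OPTI-MEM.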
A549 viability: Nrf2 qHTS screen for inhibitors: counterscreen for cytotoxicity; A549 ARE-Fluc cells, CellTiter-Fluor viability, 18-24 h; Potency, µM (titrated, usually from 46 µM), actives largely listed as inhibitors; 390,000 tested, 0.16% active; AID 504648, 2011
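Cytotoxicity counterscreen: CellTiter-Fluor fluorescence was measured in A549 ARE_Fluc cells after 18-24 h of compound exposure in a concentration series. The subsequent BugLite luminescent read reports ARE-luciferase activity.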
ELG1 repair inh: qHTS screen for small molecules that inhibit ELG1-dependent DNA repair in human embryonic kidney (HEK293T) cells expressing luciferase-tagged ELG1. AID 504467, 2011. HEK293T ELG1-luciferase reporter, luminescence, 16 h; DNA damage induced by 5-fluorouridine. 330,000 tested, 2.3% active. Potency, µM (titrated, usually from 46.1 µM), most hits filed as inhibitors; also: nearly all actives have a fitted effect of over 55% in size
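5-Fluorouridine DNA damage + compound/DMSO, 2,000 cells/well, 16 h, 37 °C/5% CO2. ONE-Glo, 30 min RT, luminescence. Readout = decrease in reporter signal.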
Nrf2 activator: qHTS of Nrf2 Activators. AREc32 ARE-luciferase reporter (MCF7-derived line), luminescence, 24 h. Potency, µM (top dose mostly 46.1 µM), most hits filed as activators. 410,000 tested, 0.31% active. AID 624171, 2012; also: nearly all actives have a fitted effect of over 65% in size
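For detection, Steady-Glo was added and plates sat 30 min at RT; before that, AREc32_Fluc cells grown overnight in OPTI-MEM/5% FBS had been treated with 23 nL compound for 24 hr at 37 deg C.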
ELG1 FLuc counter: qHTS screen for small molecules that inhibit ELG1-dependent DNA repair: Hit Confirmation in Cell-Based Luciferin Assay. shares compounds with ELG1 repair inh. cell-free firefly luciferase luminescence counter-screen, ViewLux. Potency, µM (titrated, usually from 46.1 µM), most hits filed as inhibitors. 350 tested, 3% active. AID 624247, 2012
ELG1-Luc inh: HTS assay for small molecules that inhibit ELG1-dependent DNA repair in human embryonic kidney (HEK293T) cells expressing luciferase-tagged ELG1: Hit Confirmation; shares compounds with ELG1 repair inh; HEK293T ELG1-luciferase levels, luminescence; cells co-treated with 5-fluorouridine; Potency, µM (highest dose often 46.1 µM), most hits filed as inhibitors; 670 tested, 68% active; AID 624248, 2012; also: nearly all actives have a fitted effect of over 55% in size
Target sequence (Q96QE3 whole entry, looked up): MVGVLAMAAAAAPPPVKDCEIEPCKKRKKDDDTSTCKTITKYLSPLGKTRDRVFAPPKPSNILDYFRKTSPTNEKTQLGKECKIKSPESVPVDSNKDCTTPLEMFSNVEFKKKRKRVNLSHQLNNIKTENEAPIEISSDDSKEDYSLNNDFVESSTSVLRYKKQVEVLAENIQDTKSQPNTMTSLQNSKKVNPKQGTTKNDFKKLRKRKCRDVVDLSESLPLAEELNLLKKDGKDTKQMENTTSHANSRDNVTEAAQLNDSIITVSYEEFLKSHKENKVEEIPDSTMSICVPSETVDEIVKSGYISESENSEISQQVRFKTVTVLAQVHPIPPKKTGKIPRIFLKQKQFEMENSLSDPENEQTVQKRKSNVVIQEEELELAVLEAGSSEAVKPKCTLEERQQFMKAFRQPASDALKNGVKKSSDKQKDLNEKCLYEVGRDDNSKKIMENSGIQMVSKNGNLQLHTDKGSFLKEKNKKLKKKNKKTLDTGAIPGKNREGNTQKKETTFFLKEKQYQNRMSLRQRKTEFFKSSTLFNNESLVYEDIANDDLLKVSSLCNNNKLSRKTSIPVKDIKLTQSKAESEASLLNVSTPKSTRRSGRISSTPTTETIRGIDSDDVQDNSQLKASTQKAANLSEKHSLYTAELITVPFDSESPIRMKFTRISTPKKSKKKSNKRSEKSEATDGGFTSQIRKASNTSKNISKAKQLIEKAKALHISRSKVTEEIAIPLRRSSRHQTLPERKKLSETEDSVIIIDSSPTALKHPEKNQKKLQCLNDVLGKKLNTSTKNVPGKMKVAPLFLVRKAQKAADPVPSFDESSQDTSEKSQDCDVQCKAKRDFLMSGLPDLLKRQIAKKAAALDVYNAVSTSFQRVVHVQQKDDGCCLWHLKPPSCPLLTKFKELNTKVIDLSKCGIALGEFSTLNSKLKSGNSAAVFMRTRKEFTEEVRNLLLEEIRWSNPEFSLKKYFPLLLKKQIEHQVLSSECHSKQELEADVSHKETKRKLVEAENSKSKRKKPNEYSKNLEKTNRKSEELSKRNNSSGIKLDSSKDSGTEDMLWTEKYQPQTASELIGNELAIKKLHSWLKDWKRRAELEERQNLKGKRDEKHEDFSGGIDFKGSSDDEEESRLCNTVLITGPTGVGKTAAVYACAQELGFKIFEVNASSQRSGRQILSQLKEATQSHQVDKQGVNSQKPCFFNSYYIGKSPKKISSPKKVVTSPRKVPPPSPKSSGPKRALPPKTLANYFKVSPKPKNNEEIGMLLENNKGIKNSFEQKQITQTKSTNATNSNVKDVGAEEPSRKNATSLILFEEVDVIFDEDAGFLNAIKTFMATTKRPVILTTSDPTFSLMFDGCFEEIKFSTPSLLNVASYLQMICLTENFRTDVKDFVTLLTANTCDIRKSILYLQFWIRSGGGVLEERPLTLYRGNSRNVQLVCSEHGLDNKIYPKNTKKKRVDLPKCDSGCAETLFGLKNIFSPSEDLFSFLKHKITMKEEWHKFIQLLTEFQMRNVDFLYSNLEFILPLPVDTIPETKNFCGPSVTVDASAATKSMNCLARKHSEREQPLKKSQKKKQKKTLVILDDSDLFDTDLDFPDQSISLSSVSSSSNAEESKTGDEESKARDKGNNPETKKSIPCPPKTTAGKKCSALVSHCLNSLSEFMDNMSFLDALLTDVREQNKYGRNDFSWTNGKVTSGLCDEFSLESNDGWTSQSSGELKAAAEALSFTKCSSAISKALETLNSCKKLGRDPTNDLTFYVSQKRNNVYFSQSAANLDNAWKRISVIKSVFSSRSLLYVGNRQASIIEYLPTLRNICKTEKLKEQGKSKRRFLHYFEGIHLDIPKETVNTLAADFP
ELG1-Luc MMS: confirmation of human ELG1 repair inhibitors, MMS stimulated; Potency, µM (top dose mostly 46.1 µM), hits mostly inhibitors; shares compounds with ELG1 repair inh; HEK293T luciferase-tagged ELG1 level, MMS stimulated; 670 tested, 53% active; also: nearly all actives have a fitted effect of over 60% in size
ELG1 5FU viab: qHTS screen for small molecules that inhibit ELG1-dependent DNA repair: Hit Confirmation with 5FU Viability; shares compounds with ELG1 repair inh; cell viability with 5-FU, ELG1-dependent repair; Potency, µM (titrated, usually from 46.1 µM), actives largely listed as cytotoxic; 670 tested, under 10 active;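 also: ELG1-luc HEK293T cells cotreated with 5-fluorouridine at 10 µM final; viability measured 16 h after compound addition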
ELG1 MMS cell: qHTS screen for small molecules that inhibit ELG1-dependent DNA repair: Hit Confirmation with MMS Viability; AID 624251, 2012; 670 tested, 33% active; shares compounds with ELG1 repair inh; Potency, µM (doses to about 46.1 µM), usual class: cytotoxic; Cell viability with MMS, ELG1-dependent DNA repair;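 also: ELG1-luc HEK293T cells co-treated with 10 µM MMS; viability read 16 h after compound addition; nearly all actives have a fitted effect of over 60% in size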
Cell viab unstim: qHTS screen for small molecules that inhibit ELG1-dependent DNA repair: Hit Confirmation with Unstimulated Viability Assay | shares compounds with ELG1 repair inh | cell viability counter-screen, unstimulated, luminescence | Potency, µM (highest dose often 45.9 µM), usual class: cytotoxic | 900 tested, 8% active | AID 624252, 2012;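 also: compound exposure lasted 16 hours before reading; nearly all actives have a fitted effect of over 55% in size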
FLuc enzyme: qHTS screen for small molecules that inhibit ELG1-dependent DNA repair: Hit Confirmation in Biochemical Luciferin Assay. Potency, µM (series often up to 57.5 µM), actives largely listed as inhibitors. shares compounds with ELG1 repair inh. 350 tested, 10% active. purified firefly luciferase, luminescence counter-screen
Hits are given with their value; i = inactive; ? = inconclusive; nt = not tested or not shown. Shown are actives, neighbours in structure and some others; about 3.7% of the full set was active somewhere. Calls follow the shape of the dose curve; as a rule, active = well fitted curve in the direction sought with a large enough effect; inconclusive = small, poorly fitted or top-dose-only effect, or another doubt; inactive = no such curve, though single readings can be large; an effect the other way counts as inactive or inconclusive.

SMILES | Nrf2 inh | A549 viability | ELG1 repair inh | Nrf2 activator | ELG1-Luc inh | ELG1-Luc MMS | ELG1 5FU viab | ELG1 MMS cell | Cell viab unstim | others
COc1ccc2c(c1)c(CC(=O)Nc1cccc(S(N)(=O)=O)c1)c(C)n2C(=O)c1ccc(Cl)cc1 | ? | i | 18µM | i | 14µM | 18µM | ? | ? | ? | ELG1 FLuc counter=i;FLuc enzyme=i
Cc1c2ccncc2cc2c1[nH]c1ccccc12 | i | ? | nt | i | nt | nt | nt | nt | nt
CCc1cc(=O)oc2c3c(cc(OCC(=O)NCc4cccnc4)c12)OC(C)(C)CC3 | i | i | 3.7µM | i | ? | i | i | i | ?
CCOC(=O)c1cc(-c2ccccc2)n(CCC(=O)Nc2nc3c(C)cccc3s2)c1C | nt | i | nt | i | nt | nt | nt | nt | nt
COc1ccccc1/C=C(\NC(=O)c1ccc(OC)c(OC)c1)C(=O)Nc1cc([N+](=O)[O-])ccc1C | i | i | 0.65µM | i | 1.6µM | ? | ? | ? | i | ELG1 FLuc counter=i;FLuc enzyme=i
CC(=O)N1c2ccc(S(=O)(=O)Nc3ccc(C)c(Cl)c3)cc2CC1C (configuration not stated) | ? | i | nt | i | nt | nt | nt | nt | nt
CCCCOc1ccc(C(=O)Nc2ccc(OCC(=O)N3CCOCC3)cc2)cc1 | ? | i | ? | i | nt | nt | nt | nt | nt
CCSc1nnc(-c2ccc(Cl)cc2Cl)o1 | ? | i | ? | ? | nt | nt | nt | nt | nt
Cc1ccccc1CSc1ncc(CO)n1Cc1ccc(F)cc1 | nt | i | nt | i | nt | nt | nt | nt | nt
CCc1c(C)nc2ncnn2c1N1CCC(C(=O)N2CCN(c3ccccc3)CC2)CC1 | nt | nt | i | nt | nt | nt | nt | nt | nt
COc1ccc(C(=O)N/N=C/c2cc(Br)ccc2O)cc1OC | i | i | 2.1µM | i | 4µM | 13µM | i | 16µM | i
CC(=O)NC12CC3CC(C1)CC(C(=O)OCC(=O)c1cc(C)n(C)c1C)(C3)C2 | ? | i | ? | i | nt | nt | nt | nt | i
O=C(CSc1nc2ccc(NC(=O)CSc3nnnn3Cc3ccccc3)cc2s1)Nc1ccccc1 | ? | i | 4.6µM | i | ? | 7.9µM | i | 13µM | ?
COC(=O)c1ccc(NC(=O)c2ccc(N(C)S(C)(=O)=O)cc2)cc1 | ? | i | 3.7µM | i | i | 5µM | i | 5µM | ?
CCOC(=O)N1CCN(C(=O)CSCC(=O)Nc2nc(-c3ccccc3)cs2)CC1 | i | i | ? | i | nt | nt | nt | nt | i | ELG1 FLuc counter=i;FLuc enzyme=i
CN(C)c1ccc(-c2nc(-c3ccco3)no2)cc1[N+](=O)[O-] | i | i | nt | i | nt | nt | nt | nt | nt
CCOc1ccc(N(C(=O)c2snc(C(N)=O)c2N)C(C(=O)NCC2CCCO2)c2ccco2)cc1 (configuration not stated) | i | i | i | i | nt | nt | nt | nt | nt
Cc1c(C(=O)N2CCN(c3ccccn3)CC2)sc2ncnc(N3CCOCC3)c12 | i | i | i | i | nt | nt | nt | nt | nt
Cc1cc(NC(=O)CCS(=O)(=O)c2nc(-c3ccccc3)cc(C(F)(F)F)n2)no1 | nt | i | ? | i | nt | nt | nt | nt | nt
COc1ccc(Cn2nnnc2C(CC(C)C)N2CCN(c3ccccc3)CC2)cc1 (configuration not stated) | nt | i | ? | i | nt | nt | nt | nt | nt
Cc1cc(C(=O)COC(=O)C23CC4CC(CC(O)(C4)C2)C3)c(C)n1C | ? | i | ? | i | nt | nt | nt | nt | i
COc1ccc(/C=C/C(=O)O/N=C(\N)c2ccccn2)cc1OC | ? | i | ? | i | nt | nt | nt | nt | i
CCOC(=O)C1CCN(S(=O)(=O)c2ccc3c(c2)CC(C)N3C(=O)C2CC2)CC1 (configuration not stated) | i | i | i | i | nt | nt | nt | nt | nt
Cc1ccc2nc3n(c(=O)c2c1)-c1ncccc1C(=O)NC3Cc1ccccc1 (configuration not stated) | nt | nt | nt | i | nt | nt | nt | nt | nt
N#Cc1ccsc1NC(=O)CSc1nncs1 | ? | i | ? | i | nt | nt | nt | nt | i
SMILES | Nrf2 inh | A549 viability | ELG1 repair inh | Nrf2 activator | ELG1-Luc inh | ELG1-Luc MMS | ELG1 5FU viab | ELG1 MMS cell | Cell viab unstim | others
COc1ccc(OCCN2CCN(C(=O)c3ccc(OC)cc3)CC2)cc1 | 10µM | i | 3.3µM | i | ? | 7.1µM | i | 7.9µM | i
O=C(CSc1nnc(Cn2nnc3ccccc32)o1)Nc1cccc(Cl)c1 | i | i | i | i | nt | nt | nt | nt | nt
O=C(CCN1C(=O)c2ccccc2C1=O)Nc1ccc(-c2nc3ccccc3o2)cc1 | i | i | ? | i | nt | nt | nt | nt | ? | ELG1 FLuc counter=i;FLuc enzyme=?
O=C(Nc1ccc(O)cc1)c1ccccc1OCc1ccccc1 | i | i | ? | i | nt | nt | nt | nt | nt
COc1cccc([C@@H]2Oc3ccc(OC)cc3C(=O)[C@H]2OC(=O)NS(=O)(=O)c2ccc(C)cc2)c1 | nt | nt | nt | nt | nt | nt | nt | nt | i
CC1CCN(S(=O)(=O)c2ccc(NC(=O)c3cccs3)cc2)CC1 | ? | i | i | i | nt | nt | nt | nt | nt
COc1ccc2sc3c(=O)[nH]c4ccccc4c3c2c1 | nt | i | 0.82µM | i | 2µM | 1.6µM | i | i | i | ELG1 FLuc counter=i;FLuc enzyme=i
CC/C(C)=N/Oc1nc(C)cc(C)n1 | i | i | i | i | nt | nt | nt | nt | nt
Cc1sc(NC(=O)c2ccco2)c(C(c2cccnc2)N2CCN(c3ccc(F)cc3)CC2)c1C (configuration not stated) | 15µM | i | i | i | nt | nt | nt | nt | i | ELG1 FLuc counter=i;FLuc enzyme=i
COc1ccc(S(=O)(=O)Nc2ccc3c(c2)N(C(C)=O)CCC3)cc1OC | i | i | i | i | nt | nt | nt | nt | nt
